Test results: PubChem BioAssay (NCI)
The panel holds about 83,000 compounds, 20% with a hit somewhere; the sample as a whole holds those more often.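 Single-dose data. Exposure time 48 hours. Values below 10 considered active.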 A number with no mark means an inactive call. The source made the active and inactive calls.

Tests used:
Test in all cases: NCI-60 one-dose screen, 48 h (100 = growth as untreated, 0 = no growth, -100 = all killed)
Conditions in all cases: 10 µM unless noted
[1] = system: NCI-H23 lung
[2] = system: NCI-H226 lung
[3] = system: NCI-H322M lung
[4] = system: HOP-62 NSCLC
[5] = system: NCI-H460 lung
[6] = system: NCI-H522 lung
[7] = system: A549/ATCC NSCLC
[8] = system: 786-0 renal
[9] = system: COLO 205 colon
[10] = system: DU-145 prostate
[11] = system: K-562 leukemia
[12] = system: MALME-3M melanoma
[13] = system: MDA-MB-231 breast
[14] = system: RXF 393 renal
[15] = system: SF-268 CNS
[16] = system: SF-295 CNS
[17] = system: SF-539 CNS
[18] = system: UACC-257 melanoma
[19] = system: M14 melanoma
[20] = system: HOP-92 NSCLC

Row | SMILES | growth [1] | growth [2] | growth [3] | growth [4] | growth [5] | growth [6] | growth [7] | growth [8] | growth [9] | growth [10] | growth [11] | growth [12] | growth [13] | growth [14] | growth [15] | growth [16] | growth [17] | growth [18] | growth [19] | growth [20]
1 | COc1ccccc1C(=O)/C=C/c1cc2cccc(OC)c2[nH]c1=O | -16.4% (active) | -22.1% (active) | 8.09% (active) | -8.85% (active) | -27.5% (active) | -72.7% (active) | 21.4% | 9.27% (active) | -49.7% (active) | 16.5% | 5.33% (active) | -0.686% (active) | -0.926% (active) | -43.5% (active) | 2.36% (active) | 14.1% | -10% (active) | 33.6% | 9.63% (active) | 
2 | COc1cc(C2=NN(C=O)C(c3cccc(Nc4ccnc5cc(C(F)(F)F)ccc45)c3)C2)cc(OC)c1OC (stereo not drawn) | 59.9% | 64.3% | 66.2% | 70.1% | 44% | 53.1% | 49% | 63.3% | 56.8% | 40% | 37.8% | 86.3% | 58.1% | 72.4% | 46.6% | 65.2% | 77% | 81.2% | 15.4% | 
3 | Oc1ccc(CNNc2ccnc3c(O)cccc23)c2cccnc12 | 31.6% | 86.7% | 47.8% | 25.2% | 12.3% | 13% | 26.5% | 39% | 64.8% | 43.4% | 9.71% (active) | 66.7% | 37.4% | 59.6% | 37.6% | 17.7% | 32.2% | 38.3% | 30.9% | 
4 | O=C1Nc2ccccc2C12C=C(c1ccccc1)Nc1c2c(-c2ccccc2)nn1-c1ccccc1 (stereo not drawn) | 84.1% | 96.9% | 82.7% | 81.4% | 36.5% | 69.4% | 44.8% | 80.6% | 80.8% | 83.4% | 37.5% | 98.5% | 85.6% | 5.5% (active) | 58.5% | 42.1% | 86.4% | 88.7% | 58.2% | 
5 | Cc1nnc(/N=C2\NC(=O)/C(=C/c3ccc(N(C)C)cc3)S2)s1 | 81.7% | 89.2% | 85.5% | 65.8% | 33.2% | 2.45% (active) | 63.5% | 76.8% | 98.7% | 84% | 49.7% | 56.9% | 103% | 76.9% | 73% | 47.9% | 83.7% | 83.3% | 51.1% | 
6 | COC(=O)[C@]1(C)CCC[C@]2(C)[C@H]3C[C@H]4C(C(C)C)=C[C@]3(CC[C@H]21)[C@@H]1C(=O)N(CCC#N)C(=O)[C@@H]14 | 93.7% | 81.9% | 109% | 89.9% |  | 75.3% | 86% | 99.7% | 94.7% | 99.4% | 55.8% | 103% | 89.5% | 86.7% | 89.4% | 99.5% | 98% | 85.4% | 83.1% | 81.1%
7 | CC(C)(C)c1ccc2oc(=O)n(SC(Cl)(Cl)Cl)c2c1 | 95.1% | 104% | 106% | 94.1% |  | 79% | 97% | 91.1% | 106% | 111% | 82.4% | 109% | 104% | 110% | 98.2% | 97.1% | 97.2% | 111% | 94.4% | 106%
8 | CC(C)CSc1nc(Nc2ccccc2)c(C#N)c(-c2ccc(F)cc2)n1 |  | 6.87% (active) | 27.9% | 7.29% (active) | 3.5% (active) | 59.1% | 21.4% | -45.6% (active) | 20.3% | 75.9% | 50.7% | -5.57% (active) | -3.62% (active) | 2.42% (active) | 37.7% | 16.2% | 22.4% | 66.2% | 31.6% | -47.6% (active)
9 | Cc1[nH]c(N=Nc2ccccc2)nc1N=Nc1ccccc1 | 36.3% | 12.7% | 39% | 36.5% |  | -17.5% (active) | 27% | 6.21% (active) | 17.2% | 33.6% | 23.6% | 30.2% | 38.1% | -31.9% (active) | 19.2% | 17.4% | 6.93% (active) | -42.4% (active) | 3.54% (active) | 40.3%
10 | COc1cccc(C(=O)OCCn2nc3c4c(cccc42)C(=O)c2ccccc2-3)c1O | 44.2% | 79.9% | 53.8% | 39.5% |  | 24.8% | 67.4% | 72.3% | 107% | 54.7% | 13.7% | 62.6% | 62.2% | 53% | 55.8% | 17.1% | 9.58% (active) | 79.4% | 36.2% | 62.1%
11 | CC(C)(C)CC(C)(C)Cc1ccc(OCCOCC[N+](C)(C)Cc2ccccc2)cc1 | 20.7% | 38.1% | 70.6% | 66.1% |  | 9.27% (active) | 71.8% | 44.5% | -72.3% (active) | 53.4% | 9.56% (active) | -40.2% (active) | -26.7% (active) | 16.5% | 20.7% | 73.5% | 30.9% | 2.66% (active) | 7.33% (active) | -7.72% (active)
12 | COc1cc(-c2nn(-c3ccc(Br)cc3)cc2CO)ccc1O | 95.2% | 105% | 93.8% | 95.4% |  | 72.1% | 78.1% | 95.6% | 119% | 93.6% | 74.2% | 119% | 68.9% | 116% | 77.7% | 98.6% | 92% | 90.7% | 102% | 90.8%
13 | COc1ccc(-n2cc(COc3ccc4c5ccnc(C)c5n(CC(C)C)c4c3)nn2)cc1 | 61.9% | 52.3% | 88.7% | 56.6% |  | 37.3% | 67.1% | 73.9% | 68.6% | 88.3% | 27.3% | 71.2% | 73.1% | 57.5% | 79% | 60.6% | 82.6% | 52.7% | 71.5% | 44.9%
14 | COc1cc(C2=NN(c3ccccc3)C(c3cccc(Nc4ccnc5cc(C(F)(F)F)ccc45)c3)C2)cc(OC)c1OC (stereo not drawn) | 79.1% | 83.6% | 85.6% | 88.8% |  | 76.4% | 86.5% | 101% | 86.7% | 93.6% | 68.2% | 92.1% | 85.9% | 73.7% | 74.3% | 64.8% | 100% | 97.3% | 92.9% | 73.4%
15 | O=S(=O)(Nc1nccs1)c1ccc(Nc2nc(-c3ccncc3)cs2)cc1 | 108% | 102% | 126% | 93.8% |  | 97.6% | 104% | 97.8% | 93.2% | 106% | 109% | 113% | 105% | 110% | 107% | 120% | 88.2% | 109% | 103% | 
16 | CC(=O)c1c(OCC#N)ccc2c(C)cc(=O)oc12 | 109% | 112% | 113% | 94.7% |  | 77.3% | 99.9% | 106% | 104% | 114% | 69% | 116% | 104% | 106% | 110% | 125% | 105% | 133% | 102% | 108%
